# bCat KO growth: primary screen for growth suppressors in beta-catenin knockout HCT116 cells (colon tumor, human) | HCT116 beta-catenin knockout viability, CellTiter-Glo, 60 h; stronger effect = lower value | viability, % at 10 µM | 140,000 tested, 1.5% active | AID 818, 2007;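 active = viability at or under a set limit, the compound median less 4 SD, cut at about 6% in these data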;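 note: 0% = Hyamine 1622 control at 20 µM and 100% = untreated cell control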
# HCT116 PTEN-null: growth suppression of PTEN-null HCT116, primary screen, cell-based, CellTiter-Glo; AID 827, 2007; 140,000 tested, 1.2% active; viability, % at 10 µM; HCT116 PTEN-null viability, 60 h; stronger effect = lower value;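 active = viability at or below a set limit, 4 SD under the median of all tested compounds, cut at about 3.7% in these data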;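 note: PTEN knockout HCT116 line with beta catenin targeted HCT116 as companion control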
# Lmaj promast: Leishmania major promastigote growth inhibition, primary screen | Leishmania major promastigotes, resazurin fluorescence viability | inhibition, % at 10 µM | 200,000 tested, 9% active; in the data active = inhibition above about 50%;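 note: promastigotes grown with compound for 44 hours at 28 °C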
# Autophagy HCS: autophagy modulators in MEF cells, primary screen, imaging, high-content, MEF GFP-LC3; MEF GFP-LC3 puncta imaging; test concentration mostly 10 µM; calls only at 10 µM (by protocol); 190,000 tested, 0.98% active; AID 463193, 2010;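 active = percentage of spot-positive cells more than 3 SD above its plate mean, without a fluorescence outlier flag or 80% toxicity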;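 note: spot-positive cell cutoff set from DMSO-treated cells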
# INS promoter inh: inhibitors of insulin promoter-driven GFP, primary screen, imaging, TRM-6 cells (human fetal islet line), eGFP reporter, cell count; reporter expression induced with tamoxifen; inhibition, % at 2 µM; 130,000 tested, 0.9% active;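 active = inhibition above the mean plus 3 SD, with well images judged a real hit on visual review, cut at about 60% in these data, passing the limit was not always enough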
# Insulin prom up: insulin promoter activators in MIN6 cells, imaging, high-content screening, mouse beta cells; MIN6 insulin promoter-GFP reporter; stronger effect = higher value; z-score at 5 µM; 190,000 tested, 0.3% active; AID 1625, 2009;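 active = z-score above 3 at 5 µM with at least 500 cells counted in the well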
# Active calls of the source: *; i = inactive; x = not tested or not shown. In the library only some 9.6% were active in any assay of this set; here they are far more common.
SMILES,bCat KO growth,HCT116 PTEN-null,Lmaj promast,Autophagy HCS,INS promoter inh,Insulin prom up
CCOC(=O)COc1ccc2c(c1)c(C(C)=O)c(C)n2Cc1ccccc1,x,x,76*,i,13,-1.2
COCCOC(=O)c1c(N)n(Cc2ccc(OC)cc2)c2nc3ccccc3nc12,70,61,89*,i,x,-0.1
Cc1ccc2nc3c(cc2c1)CC1(C(=O)N(C)C(=O)N(C)C1=O)C1CCCCN31 (stereo not given),85,97,27,i,x,-0.12
O=C1/C(=C\c2cc3c(cc2Cl)OCO3)N2CCC1CC2,80,87,73*,i,28,x
Cc1cc(Br)c(NC(=O)CN2CC=C(c3ccccc3)CC2)c(Br)c1,x,x,0,i,8,-1.4
Cc1cccc(N2C(=O)/C(=C/c3ccc(CN(CCC#N)S(C)(=O)=O)o3)C(=O)NC2=S)c1,91,91,-4,i,7,0.04
CCCCCCn1c(=O)c(C(=O)Nc2nnc(C)s2)c(O)c2ccccc21,x,x,4,i,30,0.01
FC(F)(F)c1ccc(CN2CCNCC2)cc1,x,x,96*,i,x,0.05
CC[n+]1c(SC)ccc2cc(OC)ccc21,97,95,17,i,-63,0.05
CCCCn1c(=O)c(C(=O)Nc2ccccc2S(N)(=O)=O)c(O)c2ccccc21,77,71,-6,i,-84,-0.08
O=C1/C(=C\c2ccc(Cl)cc2Cl)N2CCC1CC2,x,x,x,x,x,0.11
O=C1NC(=O)C(CCc2ccncc2)(Cc2cccc(Cl)c2Cl)C(=O)N1c1ccc(Br)cc1 (stereo not given),21,17,92*,i,x,-1.5
Nc1c2c(nc3sc4c(c13)CCCC4)CCCCC2,4.1*,7,77*,i,17,0.53
c1ccc2sc(NC3=NCCN3)nc2c1,84,95,-5,i,38,0.53
COc1ccccc1Sc1ccccc1CC(C)N (stereo not given),75,77,95*,i,7,-0.17
CSc1ccc(CNC(C)C(O)c2ccccc2)cc1 (stereo not given),x,x,84*,i,x,-0.82
O=c1oc2ccccc2c(O)c1C(c1ccc([N+](=O)[O-])cc1)c1c(O)c2ccccc2oc1=O,x,x,-15,i,-39,0.16
CCn1cc(CN2CCCC(C(=O)c3sccc3C)C2)cn1 (stereo not given),x,x,54*,i,x,-0.08
NC(Cc1ccccc1)c1nc(-c2ccccc2)no1 (stereo not given),x,x,x,x,x,-0.27
CC(=O)c1cccc(OCC(O)CN2CC=C(c3ccccc3)CC2)c1 (stereo not given),73,81,94*,i,0,-0.14
CCc1ccc(N2C(=O)NC(=O)C(CCc3ccncc3)(CCc3ccncc3)C2=O)cc1,91,91,-7,i,-81,0.08
CCC(=NCc1ccco1)c1c(O)n(C2CCCCC2)c(=O)[nH]c1=O,88,89,60*,i,-7,-1.1
CCCCCn1c(=O)c(C(=O)Nc2nc(CC(=O)OCC)cs2)c(O)c2ccccc21,x,x,90*,i,50,-0.52
O=C(c1cc([N+](=O)[O-])ccc1N1CCNCC1)N1CCOCC1,83,80,-4,i,x,-0.3
O=C1/C(=C/c2cc([N+](=O)[O-])ccc2Cl)N2CCC1CC2,8,26,74*,i,54,x
SMILES,bCat KO growth,HCT116 PTEN-null,Lmaj promast,Autophagy HCS,INS promoter inh,Insulin prom up
COc1ccc(NC(=O)c2cn(CCC#N)nc2-c2cccc([N+](=O)[O-])c2)cc1,x,x,x,x,x,-0.53
O=C(COc1ccc(Cl)cc1Cl)N1CCN(C/C=C/c2ccccc2)CC1,59,62,89*,i,-6,x
CN1CCN(Cc2ccc(Br)s2)CC1,94,107,70*,i,4,-0.21
O=C1CN(C(=O)COC(=O)Cc2ccccc2)c2ccccc2N1,x,x,-3,i,x,-1.4
CC(Cc1ccccc1Sc1ccc(O)cc1)N(C)C (stereo not given),79,74,101*,i,30,-0.9
O=C(c1ccc(N2CC3CC(C2)c2cccc(=O)n2C3)c([N+](=O)[O-])c1)N1CCCCC1 (stereo not given),102,100,55*,i,-3,-0.03
Cc1ccccc1-n1c(O)c(/C=N/Nc2nc3c(c(=O)n(C)c(=O)n3C)n2C)c(=O)[nH]c1=S,93,89,-15,i,x,0.25
CN1CCN(Cc2ccccc2Sc2ccccc2)CC1,76,77,100*,i,8,0.01
C=CCN1C(=O)/C(=C/c2cc(C)n(-c3cccnc3)c2C)C(=O)NC1=S,37,22,99*,i,11,-0.49
COc1ccc(C2SCC(=O)Nc3c2c(=O)[nH]n3C2CCCCCC2)cc1OC (stereo not given),76,81,-13,i,-4,x
COc1ccc(OCC(=O)N2CCN(CC3CC4C=CC3C4)CC2)cc1 (stereo not given),92,92,87*,i,x,0.61
O=c1[nH]c(O)c(N=Nc2cc([N+](=O)[O-])ccc2O)c(=O)[nH]1,x,x,-5,i,x,-0.4
CC1CCCCN1C(=O)c1ccc(N2CC3CC(C2)c2cccc(=O)n2C3)c([N+](=O)[O-])c1 (stereo not given),99,99,65*,i,-14,0.11
Oc1ccc2ccccc2c1CN1CC=C(c2ccccc2)CC1,x,x,4,i,17,-0.9
CCCc1[nH]nc2c1C1(C(=O)N(Cc3ccccc3)c3ccccc31)C(C(=O)OC)=C(N)O2 (stereo not given),94,78,82*,i,7,0.91
Cn1cc(C(=O)Cc2ccccc2)c2ccccc21,79,80,0,i,17,0.21
COc1ccccc1CCNC1CCC(C(C)(C)C)CC1 (stereo not given),49,44,100*,i,x,-0.23
Cc1ccc(/C=C2\C(=O)NC(=O)N(CCc3ccc(F)cc3)C2=O)s1,x,x,4,i,x,x
CCCCn1c(=O)c(C(=O)NCc2ccncc2)c(O)c2ccccc21,83,82,89*,i,-24,0.78
CC(=NCC1CCCO1)c1c(O)n(-c2ccc(Cl)cc2)c(=O)[nH]c1=O (stereo not given),103,102,0,i,57,0.4
COCCNC(=O)c1c(N)n(CCC(C)C)c2nc3ccccc3nc12,83,74,100*,i,-28,-0.52
O=C(c1cc(=O)[nH]c2ccc(Br)cc12)N1CCC2(CC1)OCCO2,108,99,-2,i,x,-0.15
CC12CC[C@H]3[C@@H](CCC4(O)C[C@H](O)CCC34/C=N/NC(=O)Cc3ccccc3)C1(O)CCC2C1=CC(=O)OC1 (stereo not given in full),x,x,x,x,x,0.15
CN1C(=O)/C(=C/C=C/c2ccco2)C(=O)NC1=S,x,x,x,x,x,-0.18

# Screening results from PubChem.
